Reference: PubChem BioAssay (NCATS)
Inconclusive results are not listed. Entries that show only a call come without a potency. Calls of active or inactive are those of the source. Unless noted, calls come from the whole dose curve; as a rule, active = well fitted curve in the direction sought with a large enough effect; inconclusive = small, poorly fitted or top-dose-only effect, or another doubt; inactive = no such curve, though single readings can be large; an effect the other way counts as inactive or inconclusive.

How the values were obtained:
[1] = qHTS Assay for Modulators of Human Peripheral Myelin Protein 22 (PMP22) Expression/Activity (AID 1967; active = well fitted curve in the direction sought with a large enough effect in the signal ratio; the % refers to the signal ratio)
How it was run: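 Engineered MSC80 cells, Pmp22-promoter green and EF-alpha red luciferase reporters; 24h compound treatment at 37 °C. Concentration-response fits on green, red and ratio signals, each overlap-corrected, with %Activity normalized to untreated wells.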

[2] = biological target: Ferritin light chain (Equus caballus) (UniProt P02791); experiment: qHTS Validation Assay for Identification of Novel General Anesthetics (AID 2323)
Sequence of Ferritin light chain (Equus caballus) (P02791 2-175 limits assumed): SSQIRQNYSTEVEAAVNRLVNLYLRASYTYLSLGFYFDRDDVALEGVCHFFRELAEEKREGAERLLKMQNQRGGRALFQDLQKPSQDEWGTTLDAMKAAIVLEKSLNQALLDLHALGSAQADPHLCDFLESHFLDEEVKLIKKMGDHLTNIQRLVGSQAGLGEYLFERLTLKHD
How it was run: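 Normalized fluorescence response, scaled between free 1-AMA and 1-AMA/apoferritin complex, fitted to a four-parameter Hill equation for concentration-effect values. Binding mix: 10 uM horse-spleen apoferritin, 50% saturated 1-AMA in PBS; read 380/535 nm after 10 min.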

[3] = biological target: ATP-dependent DNA helicase Q1 (Homo sapiens) (UniProt P46063); experiment: qHTS Validation Assay for Inhibitors of RecQ-Like Dna Helicase 1 (RECQ1) (AID 2353)
Sequence of ATP-dependent DNA helicase Q1 (Homo sapiens) (P46063 whole entry, looked up): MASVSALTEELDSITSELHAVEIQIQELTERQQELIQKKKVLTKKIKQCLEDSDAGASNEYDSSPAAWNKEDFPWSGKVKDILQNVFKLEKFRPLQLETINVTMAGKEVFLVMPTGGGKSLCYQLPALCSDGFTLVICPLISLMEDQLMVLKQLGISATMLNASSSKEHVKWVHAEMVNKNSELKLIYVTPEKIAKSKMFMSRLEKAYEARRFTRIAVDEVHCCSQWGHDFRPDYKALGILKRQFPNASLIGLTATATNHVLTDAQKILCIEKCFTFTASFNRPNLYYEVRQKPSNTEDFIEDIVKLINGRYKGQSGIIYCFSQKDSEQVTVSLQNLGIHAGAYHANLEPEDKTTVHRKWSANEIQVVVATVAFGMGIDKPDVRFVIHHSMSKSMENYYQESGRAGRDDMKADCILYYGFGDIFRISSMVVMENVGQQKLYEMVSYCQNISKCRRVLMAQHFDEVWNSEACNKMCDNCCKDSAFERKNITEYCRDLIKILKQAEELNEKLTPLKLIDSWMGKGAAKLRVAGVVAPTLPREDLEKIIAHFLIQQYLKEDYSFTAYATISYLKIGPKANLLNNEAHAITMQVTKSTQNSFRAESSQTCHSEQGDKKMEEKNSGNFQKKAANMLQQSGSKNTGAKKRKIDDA
How it was run: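 50 nM RECQ1T1 preincubated 15 min with compound in Tris pH 8.0 buffer with MgCl2, DTT, Tween-20 and 2.5 ug/ml poly(dI-dC); started with 200 nM TAMRA/BHQ-2 forked duplex and 2 mM ATP. Unwinding read as fluorescence (525/598 nm), two reads 2 h apart.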

[4] = Cytometric Cell-Based qHTS for Inhibitors of the mTORC1 Signaling Pathway in MEF (Tsc2-/-, p53-/-) Cells (AID 2660);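 note: percent of cells above a phospho-rpS6 to PI ratio cutoff in each well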
How it was run: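 Percent of cells positive for normalized phospho-S6 staining is reported, with the cutoff set from rapamycin (7.5 nM) versus DMSO wells. Tsc2-/-, p53-/- MEFs received compound for 24 hrs.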

[5] = High Content Imaging Cell-Based qHTS for Inhibitors of the mTORC1 Signaling Pathway in MEF (Tsc2-/-, p53-/-) Cells (AID 2666); conditions: at 38.3 µM (top of the series);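 note: percent of cells scored positive for phospho-rpS6 Ser235/236 immunostaining by imaging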
How it was run: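 Phospho-rpS6 (Ser235/236) immunofluorescence, normalized and scored as % positive cells using rapamycin and DMSO controls, was read in empty-vector Tsc2-/-, p53-/- MEFs after 24 h compound exposure at 37 C; propidium iodide counted cells.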

[6] = High Content Imaging Cell-Based qHTS for Inhibitors of the mTORC1 Signaling Pathway in MEF Cells (AID 2667);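 note: Tsc2-/- p53-/- MEFs stably re-expressing wild-type Tsc2 exposed 24 h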
How it was run: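 WT MEFs (Tsc2-/-, p53-/- re-expressing Tsc2), in DMEM + 10% FBS, were treated with compound for 24 h at 37 C. Cells were then fixed and stained for phospho-rpS6 Ser235/236 with propidium iodide as cell count. Values are % positive cells, with thresholds set against rapamycin-treated cells.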

[7] = Cytometry Cell-Based qHTS for Inhibitors of the mTORC1 Signaling Pathway in MEF cells (AID 2668);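 note: Tsc2-/- p53-/- mouse embryonic fibroblasts stably re-expressing wild-type Tsc2; percent cells positive for phospho-rpS6 Ser235/236 relative to propidium iodide stain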
How it was run: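 In MEFs grown in DMEM + 10% FBS, a 24 hrs compound exposure preceded imaging of phospho-rpS6 Ser235/236 by laser-scanning cytometry.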

[8] = Validation screen for small molecules that induce DNA re-replication in MCF 10A normal breast cells (AID 463097); note: nearly all actives have a fitted effect of over 60% in size
How it was run: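 Following 48 hr compound incubation (37 C, 5% CO2), MCF 10A cells receive Hoechst for 40 min at 37 C. Nuclei are then scanned (excitation 405 nm, emission 500-530 nm) for total fluorescence intensity.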

[9] = biological target: Ubiquitin carboxyl-terminal hydrolase 2 (Homo sapiens) (UniProt O75604); experiment: qHTS Validation Assay for Inhibitors of Ubiquitin-specific Protease USP2a Using CHOP2 as the Reporter (AID 463106)
Sequence of Ubiquitin carboxyl-terminal hydrolase 2 (Homo sapiens) (O75604 whole entry, looked up): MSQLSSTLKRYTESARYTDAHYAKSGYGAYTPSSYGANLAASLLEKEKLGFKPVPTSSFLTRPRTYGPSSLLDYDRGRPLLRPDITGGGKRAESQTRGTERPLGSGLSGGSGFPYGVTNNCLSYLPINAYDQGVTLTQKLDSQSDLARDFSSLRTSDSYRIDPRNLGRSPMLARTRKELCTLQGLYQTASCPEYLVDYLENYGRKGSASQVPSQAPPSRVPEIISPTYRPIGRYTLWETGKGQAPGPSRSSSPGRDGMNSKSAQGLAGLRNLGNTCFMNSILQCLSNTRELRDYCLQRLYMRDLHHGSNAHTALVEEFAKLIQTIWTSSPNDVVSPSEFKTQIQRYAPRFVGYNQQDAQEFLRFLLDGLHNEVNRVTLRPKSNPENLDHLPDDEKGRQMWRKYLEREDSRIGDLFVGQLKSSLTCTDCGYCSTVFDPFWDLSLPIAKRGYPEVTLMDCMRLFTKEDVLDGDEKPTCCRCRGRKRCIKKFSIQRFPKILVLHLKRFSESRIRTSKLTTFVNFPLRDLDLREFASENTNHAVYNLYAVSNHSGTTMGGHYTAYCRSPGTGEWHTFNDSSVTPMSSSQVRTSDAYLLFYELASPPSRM
How it was run: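 USP2 core (10 nM final) was preincubated with compound 30 min at RT in pH 8.0 Tris/CaCl2/beta-ME/CHAPS buffer. Ub-CHOP2 and reporter substrate (25 nM final each) were then added, with fluorescence (Ex 485/Em 531) read after 60 min. Data were normalized to NEM full inhibition and fitted to concentration-response curves.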

[10] = biological target: DNA polymerase III PolC-type (Bacillus subtilis (strain 168)) (UniProt P13267); experiment: qHTS Validation Assay for the Inhibitors of DNA Replication in Gram-Positive Bacteria (AID 485295);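 note: reconstituted holoenzyme with PolC plus beta clamp SSB and primase; PicoGreen fluorescence of double-stranded DNA made on primed circular M13 template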
Sequence of DNA polymerase III PolC-type (Bacillus subtilis (strain 168)) (P13267 whole entry, looked up): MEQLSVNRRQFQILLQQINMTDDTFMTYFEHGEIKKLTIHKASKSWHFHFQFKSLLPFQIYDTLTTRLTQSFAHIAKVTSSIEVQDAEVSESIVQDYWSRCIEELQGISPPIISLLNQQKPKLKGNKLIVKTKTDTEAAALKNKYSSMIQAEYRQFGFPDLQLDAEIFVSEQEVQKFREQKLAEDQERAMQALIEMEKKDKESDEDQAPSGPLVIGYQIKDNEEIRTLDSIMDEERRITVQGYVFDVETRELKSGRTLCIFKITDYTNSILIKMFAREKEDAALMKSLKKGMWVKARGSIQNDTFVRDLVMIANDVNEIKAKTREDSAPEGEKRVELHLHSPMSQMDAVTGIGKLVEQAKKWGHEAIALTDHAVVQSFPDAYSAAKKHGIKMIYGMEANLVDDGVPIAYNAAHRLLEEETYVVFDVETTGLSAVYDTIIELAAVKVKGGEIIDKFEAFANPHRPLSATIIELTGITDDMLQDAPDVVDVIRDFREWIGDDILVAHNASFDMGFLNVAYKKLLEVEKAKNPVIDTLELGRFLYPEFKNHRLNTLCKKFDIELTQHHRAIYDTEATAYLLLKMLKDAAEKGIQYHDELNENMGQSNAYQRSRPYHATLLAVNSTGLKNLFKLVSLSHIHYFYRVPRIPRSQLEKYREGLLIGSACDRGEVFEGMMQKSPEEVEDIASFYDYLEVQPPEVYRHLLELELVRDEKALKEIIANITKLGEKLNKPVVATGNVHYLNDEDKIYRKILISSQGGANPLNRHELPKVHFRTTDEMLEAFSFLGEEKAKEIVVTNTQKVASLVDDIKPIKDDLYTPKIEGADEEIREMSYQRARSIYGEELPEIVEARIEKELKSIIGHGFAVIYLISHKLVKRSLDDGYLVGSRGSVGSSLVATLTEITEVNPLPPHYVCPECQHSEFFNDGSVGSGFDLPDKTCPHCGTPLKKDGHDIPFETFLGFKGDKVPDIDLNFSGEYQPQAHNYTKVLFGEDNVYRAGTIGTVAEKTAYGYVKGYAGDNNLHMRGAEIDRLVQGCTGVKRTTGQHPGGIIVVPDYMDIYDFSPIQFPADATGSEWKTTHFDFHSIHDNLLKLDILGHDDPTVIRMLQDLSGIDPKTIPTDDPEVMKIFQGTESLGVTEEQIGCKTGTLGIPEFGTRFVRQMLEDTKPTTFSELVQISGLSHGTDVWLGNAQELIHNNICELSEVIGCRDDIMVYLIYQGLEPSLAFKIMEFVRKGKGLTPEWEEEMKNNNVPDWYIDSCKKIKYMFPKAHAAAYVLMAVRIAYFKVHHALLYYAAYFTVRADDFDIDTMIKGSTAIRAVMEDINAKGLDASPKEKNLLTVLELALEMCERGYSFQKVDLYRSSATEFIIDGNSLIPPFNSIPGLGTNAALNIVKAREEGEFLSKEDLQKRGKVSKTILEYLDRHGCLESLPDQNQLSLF
How it was run: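 Inhibition of DNA synthesis by the reconstituted PolC holoenzyme, monitored through PicoGreen staining of dsDNA formed from ssM13Gori, dNTPs and NTPs, with compound preincubation and room-temperature reaction.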

[11] = biological target: Tumor susceptibility gene 101 protein (Homo sapiens) (UniProt Q99816); experiment: qHTS Validation Assay for Iinhibitors of HIV-1 Budding by Blocking the Interaction of PTAP/TSG101 (AID 485342; calls by dose curve)
Sequence of Tumor susceptibility gene 101 protein (Homo sapiens) (Q99816 whole entry, looked up, the tested form may be a part): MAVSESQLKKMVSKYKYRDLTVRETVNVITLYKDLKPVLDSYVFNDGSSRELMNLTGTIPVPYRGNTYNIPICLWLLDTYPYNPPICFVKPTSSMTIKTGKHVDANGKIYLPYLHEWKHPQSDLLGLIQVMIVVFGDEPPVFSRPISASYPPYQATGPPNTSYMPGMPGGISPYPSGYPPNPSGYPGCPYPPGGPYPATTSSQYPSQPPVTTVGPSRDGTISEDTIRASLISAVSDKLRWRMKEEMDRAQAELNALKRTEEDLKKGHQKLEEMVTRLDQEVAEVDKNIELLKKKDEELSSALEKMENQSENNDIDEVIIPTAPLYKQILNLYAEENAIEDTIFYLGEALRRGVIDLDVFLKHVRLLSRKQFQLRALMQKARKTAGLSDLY
How it was run: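 Compound wells held the Tsg101 binding domain (10 uM) and a FITC-conjugated PTAP peptide (50 nM) in buffer at pH 7.5 containing 0.15 M NaCl and 0.01% Tween 20; polarization was recorded after 20 min, r.t.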

[12] = qHTS Validation Assay to Find Inhibitors of Chronic Active B-Cell Receptor Signaling (AID 485345; active = well fitted curve in the direction sought with a large enough effect in the main read-out, with a control signal flat, not every such curve was filed as active)
How it was run: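 TMD8 ABC-DLBCL cells stably carrying doxycycline-inducible IkappaBalpha–green luciferase fusion plus unfused red luciferase; compounds 46 uM to 3 nM, 4 h at 37C with doxycycline. Corrected green/red luminescence ratio normalized to 10 uM MG-132 and basal cell wells; curves fitted.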

[13] = biological target: Beta-2 adrenergic receptor (Homo sapiens) (UniProt P07550); experiment: qHTS validation assay of beta-arrestin-biased ligands of beta2-adrenergic receptor (AID 485366)
Sequence of Beta-2 adrenergic receptor (Homo sapiens) (P07550 whole entry, looked up): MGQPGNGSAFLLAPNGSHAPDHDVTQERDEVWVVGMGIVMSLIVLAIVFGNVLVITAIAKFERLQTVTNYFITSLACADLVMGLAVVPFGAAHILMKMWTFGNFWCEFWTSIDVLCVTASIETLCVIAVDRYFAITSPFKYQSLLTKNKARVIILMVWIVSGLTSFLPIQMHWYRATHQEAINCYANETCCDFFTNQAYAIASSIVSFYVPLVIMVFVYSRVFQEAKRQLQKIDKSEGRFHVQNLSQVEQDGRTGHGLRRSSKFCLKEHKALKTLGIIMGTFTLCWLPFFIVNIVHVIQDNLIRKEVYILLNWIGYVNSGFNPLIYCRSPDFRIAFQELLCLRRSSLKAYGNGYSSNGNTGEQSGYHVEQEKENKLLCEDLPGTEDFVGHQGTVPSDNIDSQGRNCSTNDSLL
How it was run: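 Luminescence from a tTA-responsive luciferase, induced when recombinant beta-arrestin is recruited to recombinant beta2-AR, served as the agonism signal. Cells were exposed to compound for 18 hr at 37 degrees C; titrations spanned up to 46 microM.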

[14] = biological target: ATP-dependent 6-phosphofructokinase (Trypanosoma brucei brucei) (UniProt O15648); experiment: qHTS Validation Assay to Find Inhibitors of T. brucei phosphofructokinase (AID 485368); conditions: outcome: dose series up to 57.5 µM
Sequence of ATP-dependent 6-phosphofructokinase (Trypanosoma brucei brucei) (O15648 whole entry, looked up): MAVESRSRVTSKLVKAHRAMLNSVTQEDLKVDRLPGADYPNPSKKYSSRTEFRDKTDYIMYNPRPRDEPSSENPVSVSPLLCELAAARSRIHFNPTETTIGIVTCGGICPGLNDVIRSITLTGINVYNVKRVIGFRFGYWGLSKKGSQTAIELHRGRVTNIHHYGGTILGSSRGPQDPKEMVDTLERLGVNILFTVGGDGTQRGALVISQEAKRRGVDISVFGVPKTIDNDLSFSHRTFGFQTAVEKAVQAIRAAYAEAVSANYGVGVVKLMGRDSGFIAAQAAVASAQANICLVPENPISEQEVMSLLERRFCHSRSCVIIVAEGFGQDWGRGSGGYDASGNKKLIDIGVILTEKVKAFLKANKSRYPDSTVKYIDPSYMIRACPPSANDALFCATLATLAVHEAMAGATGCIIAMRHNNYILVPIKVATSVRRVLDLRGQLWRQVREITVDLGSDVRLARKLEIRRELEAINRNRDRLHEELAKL
How it was run: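 Activity was normalized between 1x (1.25 nM) PFK wells as no inhibition and enzyme-free wells as full inhibition, from luminescence after ADP-Glo detection of ADP made from 0.5 mM F6P and 0.1 mM ATP over 45 min.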

[15] = Quantitative high throughput screen for delayed death inhibitors of the malarial parasite plastid, 96 hour incubation (AID 488745); note: nearly all actives have a fitted effect of over 70% in size; note: potency is the fitted concentration of half-maximal effect
How it was run: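 Luciferase-expressing P. falciparum in erythrocytes (2% hematocrit, 0.1% parasitemia) incubated with compound for 96 h at 37 C, 5% CO2, in RPMI 1640 with 0.5% Albumax. Growth inhibition read as decreased luminescence.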

[16] = Quantitative high throughput screen for delayed death inhibitors of the malarial parasite plastid, 48 hour incubation (AID 488752); note: nearly all actives have a fitted effect of over 65% in size; note: potency is the fitted concentration of half-maximal effect
How it was run: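 Erythrocytes infected with firefly luciferase-expressing P. falciparum (2% hematocrit, 0.1% parasitemia) cultured with compound for 48 h at 37 C, 5% CO2, in RPMI 1640/0.5% Albumax. Growth inhibition read as loss of luminescence.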

[17] = biological target: Thioredoxin reductase 1, cytoplasmic (Rattus norvegicus) (UniProt O89049); experiment: qHTS Assay for Substrates of Mammalian Selenoprotein Thioredoxin Reductase 1 (TrxR1) (AID 488772);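 note: NADPH fluorescence in the first read after selenite addition and not the 8 min delta; a drop in NADPH fluorescence below the no-compound background marks a TrxR1 substrate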
Sequence of Thioredoxin reductase 1, cytoplasmic (Rattus norvegicus) (O89049 whole entry, looked up): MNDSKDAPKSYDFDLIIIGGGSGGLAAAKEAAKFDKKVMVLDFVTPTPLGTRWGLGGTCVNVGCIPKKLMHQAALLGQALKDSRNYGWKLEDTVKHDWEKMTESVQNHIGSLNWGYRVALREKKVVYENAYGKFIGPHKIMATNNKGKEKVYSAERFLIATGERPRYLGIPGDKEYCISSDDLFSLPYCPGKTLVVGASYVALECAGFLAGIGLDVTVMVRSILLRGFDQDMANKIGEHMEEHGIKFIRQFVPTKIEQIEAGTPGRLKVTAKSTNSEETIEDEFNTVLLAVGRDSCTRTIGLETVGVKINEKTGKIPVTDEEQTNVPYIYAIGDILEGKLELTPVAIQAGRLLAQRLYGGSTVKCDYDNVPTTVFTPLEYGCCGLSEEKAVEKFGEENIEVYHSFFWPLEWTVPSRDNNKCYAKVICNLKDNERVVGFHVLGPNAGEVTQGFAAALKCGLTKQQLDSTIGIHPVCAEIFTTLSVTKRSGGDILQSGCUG
How it was run: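 Quantitative HTS in Tris-HCl buffer at pH 7.5 with EDTA and Tween-20, using rat TrxR1, 400 uM NADPH and 400 uM selenite (final). A fall in initial NADPH fluorescence relative to background marked substrate behaviour.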

[18] = biological target: Thioredoxin reductase 1, cytoplasmic (Rattus norvegicus) (UniProt O89049); experiment: qHTS Assay for Inhibitors of Mammalian Selenoprotein Thioredoxin Reductase 1 (TrxR1) (AID 488773); conditions: Potency: inhibition;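 note: drop in NADPH fluorescence over an 8 min run after selenite addition; nearly all actives have a fitted effect of over 40% in size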
How it was run: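 Steps: enzyme (90 nM) plus NADPH (400 uM final), 5 min at ~22 deg C; compound added, 15 min; selenite (400 uM final) added; fluorescence followed for 8 min. Concentration-response curves derived from the normalized delta values.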

[19] = biological target: RecQ-like DNA helicase BLM (Homo sapiens) (UniProt P54132); experiment: qHTS Validation Assay for Inhibitors of Bloom's syndrome helicase (BLM) (AID 2364); note: potency is the fitted concentration of half-maximal effect
How it was run: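 50 nM BLM preincubated 15 min at room temperature with compound in pH 8.0 Tris buffer containing 2.5 ug/ml poly(dI-dC); started with 200 nM TAMRA/BHQ-2 forked duplex and 2 mM ATP (final). Unwinding read as TAMRA fluorescence increase, two reads 2 h apart.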

Row | SMILES | outcome [1] | outcome [2] | outcome [3] | outcome [4] | outcome [5] | outcome [6] | outcome [7] | Potency [8] | outcome [9] | Potency [10] | outcome [11] | outcome [12] | outcome [13] | outcome [14] | Potency [15] | Potency [16] | outcome [17] | Potency [18] | Potency [19]
1 | O=C1CCC(N2C(=O)c3ccccc3C2=O)C(=O)N1 (stereo not drawn) | inactive | inactive | inactive | inactive | inactive | inactive | inactive | inactive | inactive | inactive | inactive | inactive | inactive | inactive | inactive | inactive | inactive | inactive | 
2 | O=NN(CCCl)C(=O)NCCCl |  | inactive | inactive | inactive | inactive | inactive | inactive | inactive | inactive | inactive | inactive | inactive | inactive | inactive | inactive | inactive | inactive | inactive | 
3 | NC(=O)c1cnccn1 |  | inactive | inactive | inactive | inactive | inactive | inactive | inactive | inactive | inactive | inactive | inactive | inactive | inactive | inactive | inactive | inactive | inactive | inactive
4 | CCCCNc1cc(C(=O)O)cc(S(N)(=O)=O)c1Oc1ccccc1 | inactive | inactive | inactive | inactive | inactive | inactive | inactive | inactive | inactive | inactive | inactive | inactive | inactive |  | inactive | inactive | inactive | inactive | 
5 | O=c1n(CCCN2CCN(c3cccc(Cl)c3)CC2)nc2ccccn12 |  | inactive | inactive | inactive | inactive | inactive | inactive | inactive | inactive | inactive | inactive |  | inactive |  | inactive | inactive | inactive | inactive | inactive
6 | Cc1ccc(N(CC2=NCCN2)c2cccc(O)c2)cc1 |  | inactive | inactive | inactive | inactive | inactive | inactive | inactive | inactive | inactive | inactive | inactive | inactive | inactive | inactive | inactive | inactive | inactive | 
7 | CCn1cc(C(=O)O)c(=O)c2cc(F)c(N3CCNC(C)C3)c(F)c21 (stereo not drawn) |  | inactive | inactive | inactive | inactive | inactive | inactive | inactive | inactive | inactive | inactive | inactive | inactive | inactive |  | inactive | inactive | inactive | inactive
8 | CCN(CC)CCCC(C)Nc1ccnc2cc(Cl)ccc12 (stereo not drawn) | inactive | inactive | inactive | inactive | inactive | inactive | inactive | inactive | inactive | inactive | inactive | inactive | inactive | inactive | 0.262 µM (active) | 0.165 µM (active) | inactive | inactive | inactive
9 | NCCCC(N)(C(=O)O)C(F)F (stereo not drawn) |  | inactive | inactive | inactive | inactive | inactive | inactive | inactive | inactive | inactive | inactive | inactive | inactive | inactive | inactive | inactive | inactive | inactive | 
10 | N=c1nc(N2CCCCC2)cc(N)n1O | inactive | inactive | inactive | inactive | inactive | inactive | inactive | inactive | inactive | inactive | inactive | inactive | inactive |  | inactive | inactive | inactive | inactive | inactive
11 | N[C@@H]1CONC1=O | inactive | inactive | inactive | inactive | inactive | inactive | inactive | inactive | inactive | inactive | inactive | inactive | inactive |  | inactive | inactive | inactive | inactive | 
12 | Cc1cn[nH]c1 |  | inactive | inactive | inactive | inactive | inactive | inactive | inactive | inactive | inactive | inactive | inactive | inactive |  | inactive | inactive | inactive | inactive | inactive
13 | CC(C[N+](C)(C)C)OC(N)=O (stereo not drawn) |  | inactive | inactive | inactive | inactive | inactive | inactive | inactive | inactive | inactive | inactive | inactive | inactive | inactive | inactive | inactive | inactive | inactive | inactive
14 | CC(C)(Sc1ccc(CCN(CCCCC2CCCCC2)C(=O)NC2CCCCC2)cc1)C(=O)O |  |  |  |  |  |  |  |  |  |  |  |  |  |  |  |  |  |  | 28.2 µM (active)
15 | Oc1ccc(C2CNCCc3c2cc(O)c(O)c3Cl)cc1 (stereo not drawn) |  |  |  |  |  |  |  |  |  |  |  |  |  |  |  |  |  |  | 35.5 µM (active)
